From PubChem BioAssay (NCATS)
Inconclusive results are not listed. The source made the active and inactive calls. Calls come from the whole dose curve; as a rule, active = well fitted curve in the direction sought with a large enough effect; inconclusive = small, poorly fitted or top-dose-only effect, or another doubt; inactive = no such curve, though single readings can be large; an effect the other way counts as inactive or inconclusive.

What was measured:
[1] = qHTS of pediatric cancer cell lines to identify multiple opportunities for drug repurposing: Primary screen for TC32 cells (AID 1347089); note: nearly all actives have a fitted effect of over 60% in size
Summary of the method: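 In the primary qHTS, MIPE compounds were tested at 11 concentrations (0.78 nM to 46 µM) and NPC compounds at 8 (0.59 nM to 46 µM) on TC32 cells for 48 h. CellTiter-Glo luminescence gave viability.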

[2] = qHTS of pediatric cancer cell lines to identify multiple opportunities for drug repurposing: Primary screen for DAOY cells (AID 1347090); note: nearly all actives have a fitted effect of over 55% in size; note: potency is the fitted concentration of half-maximal effect
Summary of the method: (§1)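 Eight- or eleven-point concentration series, 48 h treatment at 37 degrees C in growth media; readout CellTiter-Glo luminescence. Potency and efficacy were taken from the concentration-response curves.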

[3] = qHTS of pediatric cancer cell lines to identify multiple opportunities for drug repurposing: Primary screen for SJ-GBM2 cells (AID 1347091); note: potency is the fitted concentration of half-maximal effect
Summary of the method: as §1

[4] = qHTS of pediatric cancer cell lines to identify multiple opportunities for drug repurposing: Primary screen for SK-N-MC cells (AID 1347093); note: potency is the fitted concentration of half-maximal effect
Summary of the method: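 Metabolically active cells were quantified by ATP-dependent luminescence (CellTiter-Glo, 15 min at room temperature) following 48 h treatment. Cells had been plated at 500-1,000 per well and settled for 5 h beforehand.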

[5] = qHTS of pediatric cancer cell lines to identify multiple opportunities for drug repurposing: Primary screen for Saos-2 cells (AID 1347097); note: nearly all actives have a fitted effect of over 40% in size; note: potency is the fitted concentration of half-maximal effect
Summary of the method: (§2)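 Readout: CellTiter-Glo luminescence, 48 h treatment. Controls DMSO (neutral) and bortezomib 2.3 µM final (positive). Potency and efficacy taken from primary-screen concentration-response curves.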

[6] = qHTS of pediatric cancer cell lines to identify multiple opportunities for drug repurposing: Primary screen for SK-N-SH cells (AID 1347098); note: nearly all actives have a fitted effect of over 65% in size; note: potency is the fitted concentration of half-maximal effect
Summary of the method: (§3)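 Cells (500-1,000/well) rested 5 h, then received compounds for 48 h; metabolically active cells were measured by CellTiter-Glo luminescence. Final concentrations spanned up to 46 µM (MIPE, 11-point) or 0.59 nM-46 µM (NPC, 8-point) in primary screens, 11-point in follow-ups.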

[7] = qHTS of pediatric cancer cell lines to identify multiple opportunities for drug repurposing: Primary screen for LAN-5 cells (AID 1347100); note: potency is the fitted concentration of half-maximal effect
Summary of the method: (§4)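 Cells (500-1,000/well) in growth media were settled 5 h at 37 degrees C, then given compounds for 48 h. Viability was read as CellTiter-Glo luminescence. Primary runs used MIPE at 11 points (0.78 nM-46 µM) and NPC at 8 points (0.59 nM-46 µM); follow-ups used 11 points.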

[8] = qHTS of pediatric cancer cell lines to identify multiple opportunities for drug repurposing: Primary screen for RD cells (AID 1347104); note: nearly all actives have a fitted effect of over 55% in size; note: potency is the fitted concentration of half-maximal effect
Summary of the method: as §2

[9] = qHTS of pediatric cancer cell lines to identify multiple opportunities for drug repurposing: Primary screen for MG 63 (6-TG R) cells (AID 1347105); note: nearly all actives have a fitted effect of over 50% in size; note: potency is the fitted concentration of half-maximal effect
Summary of the method: as §2

[10] = qHTS of pediatric cancer cell lines to identify multiple opportunities for drug repurposing: Primary screen for control Hh wild type fibroblast cells (AID 1347106);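 note: series mostly up to about 46 µM; a drop in luminescence marks cytotoxicity and a rise apparent proliferation; nearly all actives have a fitted effect of over 55% in size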
Summary of the method: as §4

[11] = qHTS of pediatric cancer cell lines to identify multiple opportunities for drug repurposing: Primary screen for Rh30 cells (AID 1347107); note: nearly all actives have a fitted effect of over 75% in size; note: potency is the fitted concentration of half-maximal effect
Summary of the method: as §4

[12] = qHTS of pediatric cancer cell lines to identify multiple opportunities for drug repurposing: Primary screen for BT-37 cells (AID 1347094); note: series mostly up to about 57 µM
Summary of the method: as §2

[13] = qHTS of pediatric cancer cell lines to identify multiple opportunities for drug repurposing: Primary screen for NB-EBc1 cells (AID 1347095); note: potency is the fitted concentration of half-maximal effect
Summary of the method: as §2

[14] = qHTS of pediatric cancer cell lines to identify multiple opportunities for drug repurposing: Primary screen for U-2 OS cells (AID 1347096); note: nearly all actives have a fitted effect of over 50% in size
Summary of the method: as §4

[15] = qHTS of pediatric cancer cell lines to identify multiple opportunities for drug repurposing: Primary screen for BT-12 cells (AID 1347101); note: nearly all actives have a fitted effect of over 25% in size
Summary of the method: as §3

[16] = qHTS of pediatric cancer cell lines to identify multiple opportunities for drug repurposing: Primary screen for Rh18 cells (AID 1347102); note: nearly all actives have a fitted effect of over 65% in size
Summary of the method: as §4

[17] = qHTS of pediatric cancer cell lines to identify multiple opportunities for drug repurposing: Primary screen for OHS-50 cells (AID 1347103); note: nearly all actives have a fitted effect of over 40% in size
Summary of the method: as §3

[18] = qHTS of pediatric cancer cell lines to identify multiple opportunities for drug repurposing: Primary screen for A673 cells (AID 1347092); note: nearly all actives have a fitted effect of over 45% in size; note: potency is the fitted concentration of half-maximal effect
Summary of the method: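 48 h compound exposure, A673, 500-1,000 cells/well, 37 degrees C/5% CO2. MIPE: 11-point, 0.78 nM-46 µM; NPC: 8-point, 0.59 nM-46 µM (final). Readout CellTiter-Glo luminescence after 15 min RT.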

[19] = qHTS of pediatric cancer cell lines to identify multiple opportunities for drug repurposing: Primary screen for NB1643 cells (AID 1347099); note: nearly all actives have a fitted effect of over 50% in size
Summary of the method: as §2

Measured: Potency

O=C(O)C=Cc1ccc(O)c(O)c1
inactive: [1] | [3] | [9] | [10]
active: [2] 7.43 µM | [4] 2.64 µM | [5] 23.5 µM | [6] 24.1 µM | [7] 3.72 µM | [8] 33.2 µM | [11] 23.5 µM

O=C(Nc1c(Cl)cncc1Cl)c1ccc(OC(F)F)c(OCC2CC2)c1
inactive: [1] | [2] | [3] | [12] | [13] | [14] | [7] | [15] | [16] | [17] | [8] | [9] | [10] | [11]

O=C(CCN1CCN(C(=O)OCc2cc(Cl)cc(Cl)c2)CC1)c1ccc2[nH]c(=O)oc2c1
inactive: [1] | [2] | [3] | [4] | [12] | [13] | [14] | [7] | [16] | [17] | [8] | [9] | [10] | [11]

CC#CCn1c(N2CCC[C@@H](N)C2)nc2c1c(=O)n(Cc1nc(C)c3ccccc3n1)c(=O)n2C
inactive: [1] | [2] | [3] | [12] | [13] | [14] | [7] | [15] | [16] | [17] | [9] | [10]
active: [18] 23.5 µM

Cc1cc(OCCCc2c(C(=O)O)n(Cc3cccnc3)c3c(-c4c(COc5ccc(N6CCN([S+](C)(=O)[O-])CC6)cc5)nn(C)c4C)cccc23)cc(C)c1Cl
inactive: [1] | [14] | [10]
active: [2] 18.7 µM | [3] 23.5 µM | [4] 5.9 µM | [13] 23.5 µM | [5] 18.7 µM | [8] 29.6 µM | [9] 29.6 µM

CON=C(C(=O)N[C@@H]1C(=O)N2C(C(=O)OCOC(=O)C(C)(C)C)=C(C=Cc3scnc3C)CS[C@H]12)c1csc(N)n1
active: [4] 18.7 µM
inactive: [1] | [2] | [3] | [12] | [13] | [14] | [5] | [6] | [7] | [15] | [16] | [17] | [8] | [9] | [10] | [11]

NC1CCC(Nc2nc(Nc3ccc(C(=O)N4CCCCC4)cc3)c3ncn(-c4cccc(F)c4)c3n2)CC1 (centres undefined)
inactive: [1] | [2] | [3] | [4] | [12] | [13] | [14] | [5] | [6] | [19] | [7] | [15] | [16] | [17] | [8] | [9] | [10] | [11]

CC[C@H]1OC(=O)[C@H](C)C(=O)[C@H](C)[C@@H](O[C@H]2O[C@H](C)C[C@H](N(C)C)[C@@H]2O)[C@](C)(OC)C[C@@H](C)C(=O)[C@H](C)[C@H]2N(CCCCn3cnc(-c4cccnc4)c3)C(=O)O[C@]12C
inactive: [1] | [2] | [3] | [13] | [14] | [5] | [17]

N#C[C@H]1C[C@H]2C[C@@H]2N1C(=O)[C@@H](N)C12CC3CC(CC(O)(C3)C1)C2
active: [6] 24.1 µM
inactive: [1] | [2] | [3] | [18] | [12] | [13] | [14] | [15] | [17] | [8] | [10]

CN1[C@@H]2CCC[C@@H]1CC(NC(=O)c1nn(C)c3ccccc13)C2 (some centres undefined)
inactive: [1] | [2] | [3] | [18] | [12] | [14] | [5] | [7] | [15] | [17] | [8] | [9] | [10]
